Screening data: PubChem, National Center for Advancing Translational Sciences (NCATS)
Hits are enriched below; roughly 7.5% of the tested compounds scored in any of these assays.
Rab9 prom act = activators of Rab9 promoter; hit rate 2.8% among 320,000; AID 485297; Huh7 Rab9 promoter-luciferase reporter, luminescence, 24 h; Potency, µM (titrated, usually from 9.22 µM), without a hit: top-dose activation, negative = inhibition, actives largely listed as activators; note: % of control where 0% means no effect; nearly all actives have a fitted effect of over 60% in size
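Using Huh7 cells stably transfected with Rab9 promoter–luciferase, compounds were incubated 24 h at 37 °C, 5% CO2; luciferase luminescence was read 10 min after reagent addition.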
ELG1 genotoxic = induces genotoxicity in HEK293T cells with luciferase-tagged ELG1. AID 504466. HEK293T ELG1-luciferase reporter, luminescence, 16 h. hit rate 1.3% among 330,000. Potency, µM (series often up to 46 µM), inactives show at the highest dose activity change, positive = activation, most hits filed as activators; note: % of control where 0% means no effect; nearly all actives have a fitted effect of over 60% in size
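Step 1: seed 2,000 HEK293T ELG1-luciferase cells per well. Step 2: add compound or DMSO, incubate 16 hr at 37 °C. Step 3: ONE-Glo, 30 min at room temperature, read luminescence.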
FLuc counter = firefly luciferase modulation, counter-screen for miR-21 project | P08659 | purified FLuc, Km substrates, luminescence inhibition | Potency, µM (doses to about 57.5 µM), for the others: top-dose activity change, negative = inhibition, usual class: inhibitors | hit rate 6.9% among 360,000;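 note: plate controls were vehicle for no effect and reference inhibitor for full effect; nearly all actives have a fitted effect of over 55% in size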
Target sequence (P08659 whole entry, looked up): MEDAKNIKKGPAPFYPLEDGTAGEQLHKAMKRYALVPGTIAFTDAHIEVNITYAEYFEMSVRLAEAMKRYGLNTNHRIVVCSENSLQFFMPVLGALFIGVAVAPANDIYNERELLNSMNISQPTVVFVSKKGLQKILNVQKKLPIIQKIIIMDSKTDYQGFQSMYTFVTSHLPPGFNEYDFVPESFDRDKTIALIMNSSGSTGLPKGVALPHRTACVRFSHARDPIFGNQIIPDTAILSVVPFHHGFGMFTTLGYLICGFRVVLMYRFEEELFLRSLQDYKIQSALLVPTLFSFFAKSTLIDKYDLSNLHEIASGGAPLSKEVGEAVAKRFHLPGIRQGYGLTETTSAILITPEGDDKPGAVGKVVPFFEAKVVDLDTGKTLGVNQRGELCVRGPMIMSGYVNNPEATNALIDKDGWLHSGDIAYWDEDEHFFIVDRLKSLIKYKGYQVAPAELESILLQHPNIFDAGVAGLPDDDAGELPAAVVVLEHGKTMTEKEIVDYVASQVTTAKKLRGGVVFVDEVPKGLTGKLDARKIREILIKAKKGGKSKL
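Purified P. pyralis luciferase (10nM final) with 10uM D-luciferin and 10uM ATP (Km levels) in 50mM Tris acetate pH 7.5, 10mM Mg acetate, 0.01% Tween-20, 0.05% BSA; qHTS 6-point titration, ~60 µM downward; luminescence read.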
SMN2 splice up = SMN2 splice variant enhancement. hit rate 2.8% among 210,000. Potency, µM (doses to about 46.1 µM), inactives show top-dose activity change, positive = activation, usual class: activators. HEK293 SMN2-luciferase splicing reporter, luminescence, 30-36 h; note: % of control where 0% means no effect; nearly all actives have a fitted effect of over 55% in size
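qHTS luciferase splicing reporter: luminescence rises when SMN2 exon 7 is included in transfected HEK293 cells. Compound exposure lasted 30-36 h at 37C, with 4.5 mM final sodium butyrate as control, followed by a ONE-Glo read.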
NPC1 prom act = NPC1 promoter activation; Potency, µM (titrated, usually from 9.22 µM), for inactives: at the highest dose activation, usual class: activators; hit rate 2.4% among 320,000; Huh7 NPC1 promoter luciferase reporter, 24 h; AID 485313; note: % of control where 0% means no effect; nearly all actives have a fitted effect of over 60% in size
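Compounds in DMSO were transferred onto Huh7 NPC1-luciferase reporter cells pre-incubated 2 h; after 24 h at 37 °C, Amplite reagent was dispensed and luminescence recorded 10 min later.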
Starred values were filed as active, the others as inactive; ? = inconclusive; / = no result given; ! = a repeat was not active; [ ] = dose if it differs, or a comment. Calls come from the whole dose curve; as a rule, active = well fitted curve in the direction sought with a large enough effect; inconclusive = small, poorly fitted or top-dose-only effect, or another doubt; inactive = no such curve, though single readings can be large; an effect the other way counts as inactive or inconclusive. Potency is the fitted concentration of half-maximal effect.

SMILES	Rab9 prom act	ELG1 genotoxic	FLuc counter	SMN2 splice up	NPC1 prom act
CCCOc1ccc(C(=O)Nc2ccc(N(C)C)cc2)cc1	?	5.6µM*	0.76µM*	92%	15%
CCOC(=O)/C(C#N)=C/c1cc(C)n(-c2ccc(C)cc2)c1C	1µM*	1.8µM*	2.4µM*	-7%	2.8µM*
CCC1Oc2ccc(C)cc2N(CC(=O)N2CCOCC2)C1=O (stereo not given)	-2%	0%	-1%	/	-6%
CC(=O)Nc1ccc2[nH]c3ccccc3c2c1	21%	1%	19µM*	/	3%
COc1ccccc1NC(=O)CCSc1nc(C)cs1	-1%	5%	-1%	/	1%
Cc1ccc(/C=N\NC(=O)c2ccc3c(c2)OCO3)o1	?	?	24µM*	/	?
O=C(Cn1c(CSc2ccccc2)nc2ccccc21)Nc1ccccc1	-2%	-6%	-19%	1%	-3%
Cc1nc2cc(NC(=O)c3ccc(S(=O)(=O)N(C)c4ccccc4)cc3)ccc2o1	-9%	-42%	17µM*	/	0%
Cc1ccccc1OCCC(=O)OCC(=O)NNC(=O)c1cccs1	0%	2%	-15%	/	2%
CCN(CC(=O)Nc1sc2c(c1C#N)CCCC2)Cc1nc2ccccc2c(=O)[nH]1	-5%	-6%	-9%	-9%	6%
CCCC(=O)Nc1cccc(NC(=O)CN2CCN(c3ccccc3OC)CC2)c1	4%	0%	0%	2%	2%
COc1ccc(/C=C2\Oc3cc(OCC(=O)N4CCC[C@H]4CO)ccc3C2=O)c(OC)c1	2%	4%	13µM*	/	-4%
O=C(NCCc1ccccc1)c1cnc2sccn2c1=O	3.5µM*	?	17µM*	13µM*	?
O=C(Cc1ccccc1)Nc1nc(=O)c2ccccc2s1	/	4%	5%	1%	-2%
COc1ccc(C(=O)Nc2ccc3oc(-c4cccnc4)nc3c2)cc1OC	-19%	-7%	1%	-15%	-2%
Cn1cccc1/C=N/NC(=O)c1ccco1	18%	?	?	22%	14%
COc1ccccc1-[n+]1c(C)cc(/C=C2\Sc3ccccc3N2C)cc1C	-40%	3%	2.4µM*	/	-35%
Cc1noc(C)c1COc1ccc(C(=O)O)cc1	-2%	3%	0%	/	-5%
COc1ccccc1Nc1ncc2c(n1)CCN(Cc1cc(F)cc(F)c1)C2	/	/	1%	/	/
CC(C)(C)C(=O)Nc1ccc(-c2nc3ccccc3c(=O)o2)cc1	21%	6%	0.11µM*	/	15%
N/C(=N\OC(=O)c1cc(Cl)ccc1Cl)c1ccccn1	5µM*	?	1.5µM*	5µM*	?
COc1ccccc1-n1c(CNC(=O)c2ccco2)nnc1SCC(=O)Nc1cc(C)ccc1C	-1%	-2%	1%	-37%	1%
CCCCC(O)CN1CCC(c2ccccc2)CC1 (stereo not given)	0%	1%	1%	4%	-2%
O=C(COC(=O)COc1ccc(Cl)cc1Cl)NC1CCCC1	0%	2%	13%	/	-5%
O=C(N/N=C/C(Br)=C/c1ccccc1)c1cccs1	0.89µM*	?	1.5µM*	/	2.2µM*
SMILES	Rab9 prom act	ELG1 genotoxic	FLuc counter	SMN2 splice up	NPC1 prom act
CCOC(=O)Cc1csc(NS(=O)(=O)c2ccc3c4c(cccc24)C(=O)N3CC)n1	-1%	?	-3%	4%	2%
c1ccc(Nc2nc(N3CCOCC3)nc(N3CCOCC3)n2)cc1	-5%	-14%	-3%	5%	-5%
CCOc1ccc(NC(=O)CSc2ncc3c(n2)-c2cc(Cl)ccc2N(C)S3(=O)=O)cc1	/	/	-5%	/	/
COCCCNS(=O)(=O)c1ccc(Oc2ncc(C(F)(F)F)cc2Cl)cc1	-23%	-7%	2%	-67%	-6%
NC(=O)N/N=C/c1cn(-c2ccccc2)nc1-c1cccs1	?	?	2.1µM*	18µM*	?
COc1cccc(NC(=O)c2ccc3c(c2)OCO3)c1	0.45µM*	6.5µM*	2.7µM*	/	0.5µM*
CCOC(=O)CNc1oc(-c2ccccc2)nc1-c1ccccc1	/	/	/	16%	/
CCOC(=O)C1(Cc2ccccc2)CCCN(C(=O)C=C(C)C)C1 (stereo not given)	3.5µM*	?	17µM*	/	?
O=C(N/N=C/c1ccccn1)c1ccc(N/N=C/c2ccccn2)cc1	2.2µM*	-3%	2.4µM*	14µM*	23%
O=C(NCC1COc2ccccc2O1)c1ccccc1 (stereo not given)	4.5µM*	?	12µM*	13µM*	4µM*
O=C(Nc1ccc2nc(SCC(=O)N3CCOCC3)sc2c1)c1ccc(Br)cc1	/	/	11µM*	/	/
CC(=O)c1ccc(NS(=O)(=O)c2ccc(N)cc2)cc1	0%	?	-1%	12%	-3%
CCc1nc(-c2ccc(-c3ccc(OC)cc3)nc2OC)no1	?	?	21µM*	?	?
COc1ccc(NC(=O)c2nc[nH]c2C(=O)N(C)Cc2ccccc2)cc1	2%	1%	-17%	/	0%
CC(C)CCNC(=O)/C=C/c1ccc(Br)cc1	5%	4%	13µM*	-6%	0%
CCOC(=O)N1CCN(C(=O)c2cc(COc3cccc(C(C)=O)c3)on2)CC1	?	13%	?	/	23%
Cc1sc2ncn(CC(=O)Nc3cccc(C(F)(F)F)c3)c(=O)c2c1S(=O)(=O)N1CCN(C)CC1	/	/	0%	15%	/
COc1cccc(N2CCN(c3nc4ccc(C(=O)c5ccccc5)cc4n4c(C)nnc34)CC2)c1	/	/	-2%	/	/
CCCN1CCC(=O)N([C@H](CSc2ccccc2)c2ccccc2)CC1	?	14%	?	/	?
O=C(CN(c1ccccc1F)S(=O)(=O)c1ccccc1)Nc1ccccc1C(=O)N1CCOCC1	-1%	-8%	2%	-6%	-2%
C=CCn1c(=O)c(C(=O)Nc2ccccc2C)c(O)c2ccccc21	4µM*	?	?	/	4µM*
O=C(Nc1cccc(C(=O)N2CCN(c3ccc(Cl)cc3)CC2)c1)c1nsc2ccccc12	/	/	1.2µM*	/	/
CN1C(=O)C(O)(CC(=O)c2ccc(F)cc2)c2cc(Br)ccc21 (stereo not given)	-1%	0%	3%	-9%	4%
Cc1ccc(NC(=O)c2noc3c2CCc2ccccc2-3)cc1	2.8µM*	21µM*	7.6µM*	?	4µM*
CCN(CC)c1ccc(NC(=O)c2ccc3c(c2)c(C)c(C)n3C)cc1	1%	1%	9.5µM*	-28%	-4%
O=C(c1ccccc1)[C@H]1[C@H](c2ccccc2)[C@@]2(N=C(c3ccccc3)OC2=O)C2c3ccccc3C=NN21 (stereo not given in full)	4.5µM*	6%	?	?	4µM*
COc1cc(Cl)ccc1OCc1cc(C(=O)N2CCCCCC2)no1	0%	14%	?	/	11%
COc1ccccc1C(=O)Nc1nnc(S(=O)(=O)N2CCCCCC2)s1	-1%	-1%	11µM*!	/	-2%
O=C(O)c1cc(N/N=C/c2ccc(N3CCOCC3)cc2)ccc1Cl	?	?	0.6µM*	/	?
